For 19 compounds, inhibition and activity results are on record in PubChem BioAssay.

The target of test [1] is PEG-3 (UniProt Q6IN02). As to the kind of experiment: inhibition of PEG-3 promoter-driven reporter – cell-based, HeLa, luciferase, CREF/GAPDH counter-screen panel, dose response (AID 624167). As to conditions: CREF/GAPDH counter-screens; HeLa PEG-Prom luciferase reporter, overnight, run 1, dose range 1, at 100 µM (top of the series) unless noted. A general note: A counterscreen serves to expose hits that act by an unwanted route or on another target; in the data active = activity above about 50%; inactive = the rest.
Sequence of PEG-3 (Q6IN02 whole entry, looked up): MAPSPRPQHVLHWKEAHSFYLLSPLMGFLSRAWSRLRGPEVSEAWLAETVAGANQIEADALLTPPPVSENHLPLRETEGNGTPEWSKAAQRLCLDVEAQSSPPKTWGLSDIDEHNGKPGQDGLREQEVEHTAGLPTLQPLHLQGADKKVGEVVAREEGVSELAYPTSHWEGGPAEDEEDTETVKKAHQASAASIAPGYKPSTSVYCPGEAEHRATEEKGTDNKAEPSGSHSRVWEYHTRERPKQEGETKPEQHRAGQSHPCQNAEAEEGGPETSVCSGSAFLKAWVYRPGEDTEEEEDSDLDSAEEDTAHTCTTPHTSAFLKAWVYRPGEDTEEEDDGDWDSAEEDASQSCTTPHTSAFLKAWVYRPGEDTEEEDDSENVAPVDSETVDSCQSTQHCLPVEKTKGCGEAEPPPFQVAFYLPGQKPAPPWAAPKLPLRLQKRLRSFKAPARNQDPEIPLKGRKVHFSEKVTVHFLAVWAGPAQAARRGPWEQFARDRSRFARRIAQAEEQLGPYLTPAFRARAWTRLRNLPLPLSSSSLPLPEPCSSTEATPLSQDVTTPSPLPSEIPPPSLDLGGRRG

Test [2] concerns the target PEG-3 (UniProt Q6IN02). Described as above. The following applies: CREF/GAPDH counter-screens; HeLa PEG-Prom luciferase reporter, overnight, run 2, dose range 1, at 100 µM (top of the series) unless noted.
Test [3] has as its system Rat fibroblasts (CREF). Described as above. The following applies: CREF/GAPDH counter-screens; run 1, dose range 1, at 100 µM (top of the series).
The test system of test [4] is Rat fibroblasts (CREF). The test is described as above. As to conditions: CREF/GAPDH counter-screens; run 2, dose range 1, at 100 µM (top of the series).
In test [5] the target is Tumor necrosis factor receptor superfamily member 10B (Homo sapiens) (UniProt O14763). As to the kind of experiment: viability loss of caspase-8 NB7 cells with TRAIL – with/without TRAIL, luminescence panel, confirmation (AID 651596). The following applies: NB7 neuroblastoma + caspase-8, TRAIL sensitization, NB7 Caspase-8, with TRAIL, mean of runs, at 10 µM, stronger effect = higher value.
Sequence of Tumor necrosis factor receptor superfamily member 10B (Homo sapiens) (O14763 whole entry, looked up): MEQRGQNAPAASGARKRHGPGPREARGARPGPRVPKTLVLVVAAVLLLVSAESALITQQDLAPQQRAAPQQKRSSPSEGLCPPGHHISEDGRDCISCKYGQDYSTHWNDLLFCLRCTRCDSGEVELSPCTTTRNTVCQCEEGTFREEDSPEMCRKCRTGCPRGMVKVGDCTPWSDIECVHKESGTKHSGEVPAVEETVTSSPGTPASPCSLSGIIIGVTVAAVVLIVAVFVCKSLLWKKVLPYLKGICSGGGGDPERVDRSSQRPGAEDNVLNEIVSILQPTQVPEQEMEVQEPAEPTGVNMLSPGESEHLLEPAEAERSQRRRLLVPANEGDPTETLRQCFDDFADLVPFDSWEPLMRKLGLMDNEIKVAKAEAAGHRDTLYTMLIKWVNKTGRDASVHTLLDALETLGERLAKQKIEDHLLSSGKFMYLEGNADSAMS

Assay in test [6]: as above
The following applies: NB7 neuroblastoma + caspase-8, without TRAIL, NB7 Caspase-8, without TRAIL, mean of runs, at 10 µM.

One may read the inhibition as the drop in the measured response relative to a control, in per cent. On to `CCN1C=CC(=C2C(=O)c3ccccc3C2=O)C=C1`, for which the inhibition with PEG-3 [1] came to 96.8%; with PEG-3 [2], 98.3%; with Rat fibroblasts (CREF) [3], 99.8%; with Rat fibroblasts (CREF) [4], 101%.
For the compound `CC(=O)c1cccc(-c2ccnc3c2CC(C(=O)Nc2cccc(NS(C)(=O)=O)c2)O3)c1` (configuration not stated), the inhibition with PEG-3 [1] was found to be 58%; in the test with PEG-3 [2], 65%; in the test with Rat fibroblasts (CREF) [3] it was 30%; in the test on Rat fibroblasts (CREF) [4] it was 47.2%. The activity in test [5] was found to be 74.9%; in test [6], 73.6%.
Take `CCCCCCN1C=C/C(=C\C=C(C#N)C#N)c2ccccc21`: the inhibition was 54.3% with PEG-3 [1], 78.7% with PEG-3 [2], 43.7% with Rat fibroblasts (CREF) [3] and 89.7% in the test with Rat fibroblasts (CREF) [4].
For `Cc1ccc(-n2[nH]c(=O)c(-c3ccccn3)c2C)cc1`, in that order: 94.8%, 90.3%, 86.5% and 87.2%.
In the case of `CCCC(=O)NC(c1ccc(C)cc1)c1ccc2cccnc2c1O` (configuration not stated), the inhibition was found to be 96.2% in the test with PEG-3 [1], 83.5% in the test with PEG-3 [2], 3.2% with Rat fibroblasts (CREF) [3] and 23.3% in the test on Rat fibroblasts (CREF) [4].
As to `CC1=CC2C(C(O)CC3(C)C2CC(C)C32OCOC23COCO3)C2(C)C/C(=C\O)C(=O)C=C12` (configuration not stated), the inhibition with PEG-3 [1] is 102%; with PEG-3 [2], 101%; in the test with Rat fibroblasts (CREF) [3], 100%; with Rat fibroblasts (CREF) [4], 100%. The activity amounted to 94.3% in test [5] and 98.1% in test [6].
In the case of `O=C(O)c1ccc(N/N=C/c2ccc(OC(=O)c3cccc(Cl)c3)cc2)cc1`, the inhibition in the test with PEG-3 [1] was determined as 101%; with PEG-3 [2], 99.4%; in the test on Rat fibroblasts (CREF) [3] it was 46.5%; in the test on Rat fibroblasts (CREF) [4], 40%.
`Cc1cc(S(=O)(=O)c2ccc(Cl)cc2)nc(S(=O)(=O)c2ccc(Cl)cc2)c1C#N`: the inhibition with PEG-3 [1] was 99.1%; with PEG-3 [2] it was 101%; with Rat fibroblasts (CREF) [3] it was 98.2%; with Rat fibroblasts (CREF) [4], 98.8%.
In the case of `Cc1cc(C(=O)COC(=O)c2ccccc2O)c(C)n1Cc1cccs1`, the inhibition in the test with PEG-3 [1] was determined as 88.8%; with PEG-3 [2] it was 94.8%; in the test on Rat fibroblasts (CREF) [3], 94.6%; with Rat fibroblasts (CREF) [4], 87.5%. The activity in test [5] came out at 95.7%; in test [6], 95.5%.
With `O=C(CN1C(=O)c2ccccc2S1(=O)=O)c1ccc2c(c1)OCCCO2`, the inhibition with PEG-3 [1] was determined as 98.1%; with PEG-3 [2], 98.8%; in the test on Rat fibroblasts (CREF) [3], 99.7%; in the test on Rat fibroblasts (CREF) [4] it was 99.4%. Further, the activity in test [5] came out at 95.4%; in test [6], 94.1%.
Regarding `COc1cc(/C=N/O)ccc1OCc1ccc(C(=O)O)cc1`, the inhibition with PEG-3 [1] is 88.6%; with PEG-3 [2], 90.2%; with Rat fibroblasts (CREF) [3], 92%; in the test with Rat fibroblasts (CREF) [4], 91.3%. For the same compound, the activity in test [5] is 72.7%; in test [6] it was 65.7%.
For `Cc1c(C)c2ccc(OCC(=O)Nc3ccccn3)c(C)c2oc1=O`, the inhibition amounted to 99.2% in the test with PEG-3 [1], 93.2% in the test with PEG-3 [2], 98.5% in the test on Rat fibroblasts (CREF) [3] and 97.8% in the test on Rat fibroblasts (CREF) [4].
On to `O=C(N/N=C/c1c(O)ccc2ccccc12)c1ccc(CO)nc1`, for which the inhibition with PEG-3 [1] turned out to be 51.6%; in the test with PEG-3 [2], 60.4%; in the test with Rat fibroblasts (CREF) [3] it was 54%; in the test on Rat fibroblasts (CREF) [4], 47.6%.
`O=C(NC(=O)c1ccccc1)Nc1ccccn1`: the inhibition in the test with PEG-3 [1] turned out to be 98.8%; with PEG-3 [2] it was 94%; with Rat fibroblasts (CREF) [3] it was 95.3%; in the test on Rat fibroblasts (CREF) [4], 96.8%.
For the compound `CC(=O)N1CCCC(c2cc(C(=O)Nc3ccccc3)no2)C1` (configuration not stated), the inhibition was 100% with PEG-3 [1], 90.2% with PEG-3 [2], 93.1% in the test on Rat fibroblasts (CREF) [3] and 92% with Rat fibroblasts (CREF) [4].
Regarding `Cc1ccccc1OCC(O)CNC1CCC(NCC(O)COc2ccccc2C)CC1` (configuration not stated), the inhibition came out at 94.1% with PEG-3 [1], 95.8% in the test with PEG-3 [2], 98.1% with Rat fibroblasts (CREF) [3] and 97.9% in the test with Rat fibroblasts (CREF) [4]. For the same compound, the activity in test [5] was 94.4%; in test [6] it was 99.8%.
For `Cc1ccc(C(=O)CN2C(=O)c3ccccc3S2(=O)=O)cc1`, the inhibition with PEG-3 [1] worked out at 93.5%; in the test with PEG-3 [2] it was 92.4%; with Rat fibroblasts (CREF) [3], 87.2%; with Rat fibroblasts (CREF) [4], 87.5%.
Regarding `O=c1c(Cl)c(N2CCCCC2)cnn1-c1nc2ccccc2[nH]1`, the inhibition in the test with PEG-3 [1] turned out to be 96.7%; in the test with PEG-3 [2], 95%; in the test with Rat fibroblasts (CREF) [3], 100%; with Rat fibroblasts (CREF) [4] it was 100%. Moreover, the results for the activity in test [5] and in test [6] were 96.4% and 96.5%, respectively.
On to `COc1ccc(N(C(=O)CCl)C(C(=O)NC2CCCCC2)c2cccnc2)cc1` (configuration not stated), for which the inhibition in the test with PEG-3 [1] was 99.1%; with PEG-3 [2], 102%; in the test with Rat fibroblasts (CREF) [3], 97.1%; in the test with Rat fibroblasts (CREF) [4], 94.1%. The activity in test [5] amounted to 99.5%; in test [6], 98.7%.
